In PMC7819943, “Rice protein-binding microarrays: a tool to detect cis-acting elements near promoter regions in rice” one finds binding signal data, which are given here for 54 sequences.

In all, about 68,000 sequences were measured (“fluorescence intensity (a.u.)”: median about 9,100, highest 2% from about 16,000 on). Only a selection was taken, and the highest values are over-represented in it overall.

Chain of OsWRKY34 (Q0JBA9 entry or part of it): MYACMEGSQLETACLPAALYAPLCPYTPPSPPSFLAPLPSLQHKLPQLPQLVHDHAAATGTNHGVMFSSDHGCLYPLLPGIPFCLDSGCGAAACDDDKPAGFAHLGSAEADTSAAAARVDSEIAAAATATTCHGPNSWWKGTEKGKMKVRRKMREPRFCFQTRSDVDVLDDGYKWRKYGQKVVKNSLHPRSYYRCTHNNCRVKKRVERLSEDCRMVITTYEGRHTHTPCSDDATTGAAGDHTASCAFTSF

This experiment has as its target OsWRKY34 (Oryza sativa, UniProt Q0JBA9 1-250). Briefly: protein-binding microarray (RPBM); PBS, 2% BSA, 51.3 ng/ul salmon testes DNA, 50 uM zinc acetate, 200 nM TF, 25 C, 1 h; high values mean tight binding. As to conditions: protein: recombinant; tags: N-terminal polyhistidine and DsRed monomer fusion (pET32a); label: CyDye5-dUTP incorporated in the synthesized complementary strand; 3' TTTTT single-stranded linker to array surface; dsDNA, one strand shown. A digest of the protocol: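 An Axon 4000B scanner gave the binding signal as per-feature fluorescence intensity in arbitrary units. This followed washing of a custom Agilent array that had been incubated for 1 h at 25 °C with 200 nM protein in PBS, 2% BSA, salmon testes DNA and 50 µM zinc acetate. The proteins were transcription factors fused at the N-terminus to polyhistidine and DsRed, expressed in E. coli BL21-CodonPlus and purified on Ni–NTA.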
For the sequence “CATAAACGACGCCGCATCAGACAAACTAAACGCGACAATACGGAGTCACCTAGTGCAG”, the binding signal is 8100 fluorescence intensity (a.u.). As for “CTGGTTCGGGAATTTCTGGGTGTATAGGGAAATAATTTATCGGAGTCACCTAGTGCAG”, the figure is 8060 fluorescence intensity (a.u.); as for “TAGCGTCGTTGACTTTTGAACACATTTTTATCATTTAAATCGGAGTCACCTAGTGCAG”, 22400 fluorescence intensity (a.u.). Under “ATGCATTTCTTTTAGGATTTGTGATGTATTTTTCGTTTGACGGAGTCACCTAGTGCAG” stands 9640 fluorescence intensity (a.u.). Under “TGTGGATGAGTGTGTGTGTGTGGAGATCAGTGGGAGACCACGGAGTCACCTAGTGCAG” stands 8170 fluorescence intensity (a.u.); under “ATTTCCAAGCTCTCTTTGCAGTTACTCCTCGGTGTGCTCCCGGAGTCACCTAGTGCAG”, 8250 fluorescence intensity (a.u.); under “GTCGGGCGGGAGCGGTGCAGGGTGGAGGAGGTGGGCGGGGCGGAGTCACCTAGTGCAG”, 22900 fluorescence intensity (a.u.). Take “GATTTGGTGGGTTATAATTTTATAGTAAGAGGGGATTTTACGGAGTCACCTAGTGCAG”: the binding signal is 16100 fluorescence intensity (a.u.).

Take “TCCCACTCAGCTGTCCGTCCGCCAATCACTGTACTTCTATCGGAGTCACCTAGTGCAG”: the binding signal was 22000 fluorescence intensity (a.u.).

Take “TTTTTTTTTTATCCGTCCCTACTCCTCGCACCTTAAAAATCGGAGTCACCTAGTGCAG”: the binding signal was 10300 fluorescence intensity (a.u.). Under “CAGAGCAGGGGAGGGGAGGGGAGGGGATCCTGGTGAGCCTCGGAGTCACCTAGTGCAG” stands 17600 fluorescence intensity (a.u.); under “AGAGGTGGAGGAGAGGAGGGGAGGGGAGGGGAGGTGAGGGCGGAGTCACCTAGTGCAG”, 18700 fluorescence intensity (a.u.); under “CCCACATCAAAACCTTGAATTTTCACAGTTTCTTGCATTTCGGAGTCACCTAGTGCAG”, 9890 fluorescence intensity (a.u.). As for “CTCTCTCCGTATTATAATGTATGATGCCGTTGACTTTTTGCGGAGTCACCTAGTGCAG”, the figure is 35200 fluorescence intensity (a.u.); as for “GTACATGCATTATCCATATCTCTAAATTTAGCAATCACTTCGGAGTCACCTAGTGCAG”, 9480 fluorescence intensity (a.u.). Under “GTGCCACTCTGTCTCTTCCGTCCATAGCGCCGTCGTCTTCCGGAGTCACCTAGTGCAG” stands 17300 fluorescence intensity (a.u.); under “GGCCGGGCGAGGCGCTGGGAGGTGGCGGCTAGCGGCGGGGCGGAGTCACCTAGTGCAG”, 8500 fluorescence intensity (a.u.); under “TCCCAGCAAATGCAACGCTCGTACTCCTCGCATCAACAGCCGGAGTCACCTAGTGCAG”, 8210 fluorescence intensity (a.u.).

In the case of “TACATGTGGGTCCCATGGGTTTTATTATCTTTTTCGGATCCGGAGTCACCTAGTGCAG”, the binding signal is 9360 fluorescence intensity (a.u.). Under “GGCCCTGAGCTCTCTCTTGCTGCTTCTTTTAATGGGTTTTCGGAGTCACCTAGTGCAG” stands 9680 fluorescence intensity (a.u.); under “GATTTAGAGTTGGAGTCAGTCGGTTTGACCAGCCACATGCCGGAGTCACCTAGTGCAG”, 8690 fluorescence intensity (a.u.). As for “CGGCGCGTACGCAGTCCACTACCACCACTTCCGCCGGCGCCGGAGTCACCTAGTGCAG”, the figure is 8450 fluorescence intensity (a.u.). As for “ACTGTTTATAGGGTAGGGGTAAGGTTGTGTTCATATAGGTCGGAGTCACCTAGTGCAG”, the figure is 11700 fluorescence intensity (a.u.).

As for “CGCCGCCATTTCCGCCTCTTCTTCTCTTAAACAAAAAGCCCGGAGTCACCTAGTGCAG”, the binding signal was 10200 fluorescence intensity (a.u.). Under “CAGCTCGAGCTGTTTGCTTGTGGGGTTCTTGTTTTTCTTTCGGAGTCACCTAGTGCAG” stands 8020 fluorescence intensity (a.u.); under “GCGTTGTGGGTGTCTTGTGTTGTACTGCGTAATTCTTAAACGGAGTCACCTAGTGCAG”, 15000 fluorescence intensity (a.u.); under “ATTTGATCCTCTTTTTTCAACTTTGCTTATTTGACCCTTCCGGAGTCACCTAGTGCAG”, 11100 fluorescence intensity (a.u.). Under “CACCAAGCATGTCCATGACCTTGCACTCTTGGCTCACTCGCGGAGTCACCTAGTGCAG” stands 8030 fluorescence intensity (a.u.). “GTTGCTGTTTTTGATGGTCGTTGAGACAGATAGTTTGGTACGGAGTCACCTAGTGCAG”: the binding signal is 8360 fluorescence intensity (a.u.). In the case of “ACCGTCGTCAGCAACGCCGCTACTGCCACTGCAATTGCCGCGGAGTCACCTAGTGCAG”, the binding signal is 8320 fluorescence intensity (a.u.). On to “GGCTTACCCAAGAATAACGATCCAACTTGGGGAGGGAGGGCGGAGTCACCTAGTGCAG”, for which the binding signal is 10000 fluorescence intensity (a.u.). As for “GTCGCGCCTGACGCCGCCGTTGCGCCTGCCACCGCCTGTCCGGAGTCACCTAGTGCAG”, the figure is 8220 fluorescence intensity (a.u.); as for “CACACACACTGCACTTCGGCTCACTCTCTCCACTGTTCTTCGGAGTCACCTAGTGCAG”, 16700 fluorescence intensity (a.u.). As for “AGTTTTTGGTAGTTTAGTTTGATACACCACTTCGTTTGATCGGAGTCACCTAGTGCAG”, the figure is 18600 fluorescence intensity (a.u.).

Take “CGCCGGTTGCTTCCATATACTCTGCTCCTTTTTTTTCTATCGGAGTCACCTAGTGCAG”: the binding signal is 9240 fluorescence intensity (a.u.). As for “ACCTGTAAACTACCGTTGGATAAAAAATAAACGTATGAGACGGAGTCACCTAGTGCAG”, the figure is 63600 fluorescence intensity (a.u.); as for “ATACTGTCATAGGATCTCGAGTACACCTGTTTTACAAGTTCGGAGTCACCTAGTGCAG”, 8860 fluorescence intensity (a.u.); as for “ATCTTATGGTGTATTTTTTTTTTCTCCGGTGCAGGTTGGTCGGAGTCACCTAGTGCAG”, 8260 fluorescence intensity (a.u.). As for “TTCCTCCGTCTGCGTGCCGGCTTCTGTCTTCCTCCGCGCGCGGAGTCACCTAGTGCAG”, the figure is 17300 fluorescence intensity (a.u.); as for “ACGACGAGGTCGCTTTTTTCTTGTTGGGCTGGGCTGGGATCGGAGTCACCTAGTGCAG”, 21800 fluorescence intensity (a.u.); as for “ACCACGTCCCTTTCCATTTTCCCTTGTTTTTTTTCCTCCTCGGAGTCACCTAGTGCAG”, 11200 fluorescence intensity (a.u.).

“TCACGGCTCATTTTTGAAATAAGTTTTTAGCACAGTTTATCGGAGTCACCTAGTGCAG”: the binding signal was 8740 fluorescence intensity (a.u.). Regarding “TTCCGCGTCAACCACCACCGCGCCGGCGTGCGCCTCCGCGCGGAGTCACCTAGTGCAG”, the binding signal was 10300 fluorescence intensity (a.u.).

Take “GAACTTATTTTACTGCAATTGTTTGCATCACTTATTCTAACGGAGTCACCTAGTGCAG”: the binding signal is 9570 fluorescence intensity (a.u.). As for “GCAATACACCTGATTTGATACTTCTTCCGATATAATACTCCGGAGTCACCTAGTGCAG”, the binding signal was 8900 fluorescence intensity (a.u.). Under “CACTTCTTTTCTCTATGGCGGCATCTGAATCTATGTGGATCGGAGTCACCTAGTGCAG” stands 9450 fluorescence intensity (a.u.); under “GCATTTCCAGGCCCACGGAAGCCACGCTTCTTCTCCAGCGCGGAGTCACCTAGTGCAG”, 8060 fluorescence intensity (a.u.); under “CATCTCCGCCGGCCGCCGTCCTCGCCATCTTCGCCGTCCTCGGAGTCACCTAGTGCAG”, 12600 fluorescence intensity (a.u.).

For the sequence “CCTCCTTTCCTAAATATTTGACGCCGTTGACTTTTTTAAACGGAGTCACCTAGTGCAG”, the binding signal is 13500 fluorescence intensity (a.u.). Under “ACTATTTGGATATCCCATTCCAACGCCATTGCCCTCTGTTCGGAGTCACCTAGTGCAG” stands 8280 fluorescence intensity (a.u.).

“CGAGAGATCGTTGCCCTCCGTATCCACTACTACTACACTCCGGAGTCACCTAGTGCAG”: the binding signal is 8310 fluorescence intensity (a.u.). As for “GTGGGTTGGGCCAAAGAAAGGTAGGCTGAGTGGAGGGATGCGGAGTCACCTAGTGCAG”, the figure is 10400 fluorescence intensity (a.u.). As for “GCCGCCACCGCAACCTACCGCCGCCGCGGCAAGCCCAAGCCGGAGTCACCTAGTGCAG”, the figure is 8960 fluorescence intensity (a.u.); as for “ATATTTTAATGAATGACACTGTTGACTTTTTGACAAACGTCGGAGTCACCTAGTGCAG”, 13300 fluorescence intensity (a.u.).
